Results filed as inconclusive are left out. Activity calls are given as the source filed them. The call rests on the fitted dose curve; in most records, active means well fitted curve in the direction sought with a large enough effect; inconclusive means small, poorly fitted or top-dose-only effect, or another doubt; inactive means no such curve, though single readings can be large; an effect the other way counts as inactive or inconclusive.
Tests used:
[1] = qHTS of pediatric cancer cell lines to identify multiple opportunities for drug repurposing: Primary screen for NB1643 cells (AID 1347099); further: nearly all actives have a fitted effect of over 50% in size; further: potency means the concentration at half of the fitted maximal effect
Outline: (§1)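 Readout: CellTiter-Glo luminescence, 48 h treatment. Controls DMSO (neutral) and bortezomib 2.3 µM final (positive). Potency and efficacy taken from primary-screen concentration-response curves.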

[2] = qHTS of pediatric cancer cell lines to identify multiple opportunities for drug repurposing: Primary screen for LAN-5 cells (AID 1347100); further: potency means the concentration at half of the fitted maximal effect
Outline: (§2)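 Cells (500-1,000/well) rested 5 h, then received compounds for 48 h; metabolically active cells were measured by CellTiter-Glo luminescence. Final concentrations spanned up to 46 µM (MIPE, 11-point) or 0.59 nM-46 µM (NPC, 8-point) in primary screens, 11-point in follow-ups.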

[3] = qHTS of pediatric cancer cell lines to identify multiple opportunities for drug repurposing: Primary screen for BT-12 cells (AID 1347101); further: nearly all actives have a fitted effect of over 25% in size; further: potency means the concentration at half of the fitted maximal effect
Outline: as §2

[4] = qHTS of pediatric cancer cell lines to identify multiple opportunities for drug repurposing: Primary screen for OHS-50 cells (AID 1347103); further: nearly all actives have a fitted effect of over 40% in size; further: potency means the concentration at half of the fitted maximal effect
Outline: as §2

[5] = qHTS of pediatric cancer cell lines to identify multiple opportunities for drug repurposing: Primary screen for RD cells (AID 1347104); further: nearly all actives have a fitted effect of over 55% in size; further: potency means the concentration at half of the fitted maximal effect
Outline: as §1

[6] = qHTS of pediatric cancer cell lines to identify multiple opportunities for drug repurposing: Primary screen for MG 63 (6-TG R) cells (AID 1347105); further: nearly all actives have a fitted effect of over 50% in size; further: potency means the concentration at half of the fitted maximal effect
Outline: as §1

[7] = qHTS of pediatric cancer cell lines to identify multiple opportunities for drug repurposing: Primary screen for control Hh wild type fibroblast cells (AID 1347106);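 further: series mostly up to about 46 µM; a drop in luminescence marks cytotoxicity and a rise apparent proliferation; nearly all actives have a fitted effect of over 55% in size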
Outline: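 Viability after 48 h compound treatment at 37C, 500-1,000 cells/well, read as ATP luminescence with CellTiter-Glo. Primary screens used 11-point (MIPE, 0.78 nM-46 µM) or 8-point (NPC, 0.59 nM-46 µM) final concentrations; follow-up screens used 11-point dilutions.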

[8] = qHTS of pediatric cancer cell lines to identify multiple opportunities for drug repurposing: Primary screen for Rh30 cells (AID 1347107); further: series mostly up to about 46 µM; nearly all actives have a fitted effect of over 75% in size
Outline: as §2

[9] = qHTS of pediatric cancer cell lines to identify multiple opportunities for drug repurposing: Primary screen for Rh41 cells (AID 1347108); further: nearly all actives have a fitted effect of over 70% in size; further: potency means the concentration at half of the fitted maximal effect
Outline: as §1

[10] = qHTS of pediatric cancer cell lines to identify multiple opportunities for drug repurposing: Primary screen for Rh18 cells (AID 1347102); further: nearly all actives have a fitted effect of over 65% in size; further: potency means the concentration at half of the fitted maximal effect
Outline: as §2

[11] = qHTS of pediatric cancer cell lines to identify multiple opportunities for drug repurposing: Confirmatory screen for A673 cells (AID 1347110);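 further: cells exposed to compound for 48 h before the viability read; nearly all actives have a fitted effect of over 65% in size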; further: potency means the concentration at half of the fitted maximal effect
Outline: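 Concentration-response curves came straight from titrations: 11 points (0.78 nM to 46 µM) for MIPE and several concentrations (0.59 nM to 46 µM) for NPC in primary, 11 points in follow-up. Readout: ATP luminescence at 48 h.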

[12] = qHTS of pediatric cancer cell lines to identify multiple opportunities for drug repurposing: Confirmatory screen for BT-12 cells (AID 1347112); further: nearly all actives have a fitted effect of over 55% in size; further: potency means the concentration at half of the fitted maximal effect
Outline: as §2

[13] = qHTS of pediatric cancer cell lines to identify multiple opportunities for drug repurposing: Confirmatory screen for DAOY cells (AID 1347114); further: nearly all actives have a fitted effect of over 65% in size
Outline: (§3)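 Viability measured as metabolically active cells via CellTiter-Glo luminescence following 48 hours of compound exposure, 11-point dilutions in confirmatory testing. 500-1,000 cells/well plated 5 hours before dosing; controls were DMSO and 2.3 µM bortezomib.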

[14] = qHTS of pediatric cancer cell lines to identify multiple opportunities for drug repurposing: Confirmatory screen for NB-EBc1 cells (AID 1347115);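 further: cells exposed to compound for 48 h before the viability read; nearly all actives have a fitted effect of over 45% in size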; further: potency means the concentration at half of the fitted maximal effect
Outline: as §2

[15] = qHTS of pediatric cancer cell lines to identify multiple opportunities for drug repurposing: Confirmatory screen for TC32 cells (AID 1347118);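 further: cells exposed to compound for 48 h before the read; nearly all actives have a fitted effect of over 65% in size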; further: potency means the concentration at half of the fitted maximal effect
Outline: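 Luminescent ATP read-out (CellTiter-Glo) of metabolically active TC32 cells after 48 h exposure. Concentration-response curves came from 11-point (MIPE, 0.78 nM–46 µM) or 8-point (NPC, 0.59 nM–46 µM) primary titrations; follow-up used 11 points.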

[16] = qHTS of pediatric cancer cell lines to identify multiple opportunities for drug repurposing: Confirmatory screen for NB1643 cells (AID 1347109); further: potency means the concentration at half of the fitted maximal effect; nearly all actives have a fitted effect of over 45% in size
Outline: as §2

[17] = qHTS of pediatric cancer cell lines to identify multiple opportunities for drug repurposing: Confirmatory screen for SK-N-MC cells (AID 1347111);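 further: potency means the concentration at half of the fitted maximal effect; cells exposed to compound for 48 h before the readout; nearly all actives have a fitted effect of over 70% in size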
Outline: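 Seed 500-1,000 cells/well; rest 5 h at 37 degrees C. Pin-transfer compounds, 11-point titration. Incubate 48 h. Add CellTiter-Glo, 15 min RT, read luminescence.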

[18] = qHTS of pediatric cancer cell lines to identify multiple opportunities for drug repurposing: Confirmatory screen for LAN-5 cells (AID 1347113)
Outline: as §2

[19] = qHTS of pediatric cancer cell lines to identify multiple opportunities for drug repurposing: Confirmatory screen for SJ-GBM2 cells (AID 1347116); further: potency means the concentration at half of the fitted maximal effect; nearly all actives have a fitted effect of over 60% in size
Outline: as §3

[20] = qHTS of pediatric cancer cell lines to identify multiple opportunities for drug repurposing: Confirmatory screen for BT-37 cells (AID 1347117); further: potency means the concentration at half of the fitted maximal effect; nearly all actives have a fitted effect of over 55% in size
Outline: as §2

Measured: Potency

Cc1ccc(NC(=O)c2ccc(CN3CCN(C)CC3)cc2)cc1Nc1nc(-c2cccnc2)cs1
inactive: [1] | [6] | [7] | [8] | [9]
active: [2] 18700 nM | [3] 21700 nM | [4] 21700 nM | [5] 18700 nM

O=C1C(CCC(O)c2ccc(F)cc2)C(c2ccc(O)cc2)N1c1ccc(F)cc1 (centres undefined)
inactive: [1] | [2] | [3] | [10] | [5] | [6] | [7] | [8] | [9]

CC(C)CN(C[C@@H](O)[C@H](Cc1ccccc1)NC(=O)O[C@H]1CO[C@H]2OCC[C@H]21)S(=O)(=O)c1ccc(N)cc1
active: [1] 18700 nM | [2] 18700 nM | [3] 3850 nM | [4] 12200 nM | [5] 14800 nM
inactive: [10] | [11] | [12] | [13] | [14] | [15]

Cc1nc(C(=O)NCC(=O)O)c(O)c2ccc(Oc3ccccc3)cc12
inactive: [1] | [2] | [3] | [10] | [5] | [6] | [8] | [9]

NS(=O)(=O)c1ccc(Nc2nc(OCC3CCCCC3)c3[nH]cnc3n2)cc1
active: [1] 18700 nM | [2] 16600 nM
inactive: [3] | [10] | [6] | [9]

C[C@@H]1O[C@@H](O[C@H]2CC[C@@]3(C)[C@H](CC[C@@H]4[C@H]3C[C@@H](O)[C@]3(C)[C@@H](C5=CC(=O)OC5)CC[C@]43O)C2)C[C@H](O)[C@@H]1O[C@H]1C[C@H](O)[C@H](O[C@H]2C[C@H](O)[C@@H](O)[C@@H](C)O2)[C@H](C)O1 (stereo in doubt)
active: [1] 429 nM | [2] 241 nM | [3] 140 nM | [4] 140 nM | [5] 121 nM | [6] 67.9 nM | [9] 171 nM | [16] 339 nM | [11] 427 nM | [17] 269 nM | [12] 170 nM | [18] 302 nM | [19] 302 nM | [20] 95.5 nM | [15] 170 nM

C=C1c2cccc(O)c2C(O)=C2C(=O)[C@@]3(O)C(O)=C(C(N)=O)C(=O)[C@@H](N(C)C)[C@@H]3[C@@H](O)[C@H]12
active: [1] 23500 nM | [2] 13200 nM
inactive: [10] | [4] | [5] | [6] | [7]

C[C@@H]1CC=CC=CC=CC=C[C@@H](O[C@@H]2O[C@H](C)[C@@H](O)[C@H](N)[C@H]2O)C[C@@H]2O[C@](O)(C[C@@H](O)C[C@@H]3O[C@@H]3C=CC(=O)O1)C[C@H](O)[C@@H]2C(=O)O
inactive: [1] | [2] | [7]
active: [3] 15300 nM | [4] 9680 nM

O=c1[nH]c(=O)n([C@H]2C[C@@H](O)[C@@H](CO)O2)cc1I
inactive: [1] | [2] | [10] | [4] | [5] | [6] | [7] | [8] | [9]

CCOC(=O)N1CCN([N+]([O-])=NOc2cc(ON=[N+]([O-])N3CCN(C(=O)OCC)CC3)c([N+](=O)[O-])cc2[N+](=O)[O-])CC1
inactive: [1] | [2] | [10] | [4] | [5] | [6] | [7] | [8] | [9]

C[C@@H](O)[C@H]1C(=O)N2C(C(=O)OCOC(=O)C(C)(C)C)=C(SC3CN(C4=NCCS4)C3)[C@H](C)[C@H]12
inactive: [1] | [2] | [10] | [4] | [5] | [6] | [7] | [8] | [9]

CCNC(=O)c1noc(-c2cc(C(C)C)c(O)cc2O)c1-c1ccc(CN2CCOCC2)cc1
active: [1] 105 nM | [2] 105 nM | [10] 93.5 nM | [4] 153 nM | [5] 235 nM | [9] 148 nM | [16] 73.7 nM | [11] 52.2 nM | [17] 82.7 nM | [18] 52.2 nM | [14] 293 nM | [19] 208 nM | [20] 82.7 nM | [15] 82.7 nM

COc1cc(Cl)cn2c(-c3cccc(NC4CNC4)n3)cnc12
active: [1] 10500 nM | [2] 16600 nM | [4] 12200 nM
inactive: [10] | [5] | [7]

O=C(Nc1ccccc1)Nc1ccc(-c2ccc(C(=O)[C@H]3CCC[C@H]3C(=O)O)cc2)cc1
inactive: [1] | [2] | [10]

NC(=O)c1ncn([C@@H]2O[C@H](CO)[C@@H](O)[C@@H]2O)n1
inactive: [1] | [2] | [10] | [4] | [5] | [6] | [7] | [8] | [9]

— PubChem BioAssay (NCATS)
